Screening data: PubChem BioAssay, several laboratories
Compounds with a hit are over-represented: about 4.5% of the library has one in this group of screens.
Jurkat NFkB inh = lowers PMA/ionomycin-induced NF-kB signal in Jurkat cells; inhibition, % at 4 µM; 0.53% of 330,000 active; PMA/ionomycin-induced NF-kB luciferase reporter, luminescence; in the data active = inhibition above about 50%
Gli-Sufu block = Gli-Sufu pathway antagonism | AID 588413 | 0.74% of 340,000 active | inhibition, % at 5 µM | Sufu-KO-LIGHT fibroblasts, Gli luciferase reporter luminescence;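 active = inhibition above about 55%, limit read from the data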
Beta apoptosis = blocks beta cell apoptosis. INS-1E cytokine-induced death, ATP luminescence, 48 h; percent of positive-control rescue, neutral wells zero. protection from apoptosis, % (no concentration beside the values). 0.8% of 300,000 active;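 active = Every replicate reaches about 75%, or at least half do and their mean reaches it too, limit read from the data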;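 also: higher means more ATP so stronger rescue from cytokine killing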
CSC inhib = blocks cancer stem cells | cancer stem cell-like cells viability, luminescence | inhibition, % at 7.5 µM | 1.1% of 300,000 active | AID 2717; in the data active = inhibition above about 75%; tested in HMLE shEcad cells
697 NFkB inh = inhibitors of the PMA/ionomycin-induced NF-kB reporter in 697 B cells | 697 B-cell NF-kB luciferase reporter, 16 h | inhibition, % at 4 µM | 0.33% of 330,000 active; in the data active = inhibition above about 35%
Mdm2-MdmX inh = human Mdm2/MdmX binding inhibition; O15151+Q00987; SaOS-2 split-luciferase Mdm2/MdmX complementation, luminescence; inhibition, % at 8 µM; 3% of 330,000 active; AID 485346;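 active = inhibition of at least 50% at 8 µM in the primary screen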
Gli antag conf = confirmation of Gli-SUFU pathway antagonists | shares compounds with Gli-Sufu block | Sufu-KO-LIGHT cells, Gli luciferase reporter, luminescence | inhibition, % at 5 µM | 40% of 2,500 active | AID 602428;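 active = mean inhibition at 5 µM reaching about 45%, limit read from the data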
SufuKO cytotox = cytotoxicity counter-screen for Gli-SUFU antagonists. 32% of 2,500 active. shares compounds with Gli-Sufu block. Sufu-KO-LIGHT cells cytotoxicity, ATP luminescence. cytotoxicity, % at 5 µM;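 active = mean cytotoxicity at 5 µM above about 25%, limit read from the data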;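 also: cells exposed to compound overnight for roughly 16 to 18 hours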
Wnt3a cs = Wnt3a reporter inhibition counter-screen; shares compounds with Gli-Sufu block; 20% of 2,500 active; inhibition, % at 6.25 µM; Wnt-LIGHT cells, Wnt3a-driven luciferase reporter, luminescence;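 active = mean inhibition above about 25%, limit read from the data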
Numbers stand for hits.

For CN=c1scc(-c2ccc([N+](=O)[O-])cc2)n1/N=C/c1ccco1 the results were Jurkat NFkB inh inactive, Gli-Sufu block inactive, Beta apoptosis inactive, CSC inhib inactive, 697 NFkB inh inactive and Mdm2-MdmX inh inactive.
`FC(F)Oc1ccc(-n2cc(-c3ccccc3)[n+]3c2CCCCC3)cc1` gave Jurkat NFkB inh inactive, Gli-Sufu block 66, Beta apoptosis inactive, CSC inhib inactive, 697 NFkB inh inactive, Mdm2-MdmX inh inactive, Gli antag conf 58, SufuKO cytotox inactive and Wnt3a cs inactive.
For COC(=O)c1ccc(COc2cc(O)c3c(c2)OC(C)(C)CC3=O)cc1 the results were Jurkat NFkB inh inactive, Gli-Sufu block inactive, Beta apoptosis inactive, CSC inhib inactive, 697 NFkB inh inactive and Mdm2-MdmX inh inactive.
`Clc1ccc(-n2cc(-c3ccc(Br)cc3)[n+]3c2CCCCC3)cc1` gave Jurkat NFkB inh inactive, Gli-Sufu block inactive, Beta apoptosis inactive, CSC inhib inactive, 697 NFkB inh inactive, Mdm2-MdmX inh inactive, Gli antag conf 68, SufuKO cytotox 26 and Wnt3a cs inactive.
CC(NC(=O)CNC(=O)c1ccccc1F)c1ccc(-n2ccnc2)cc1 (stereo not given) was read as Jurkat NFkB inh inactive, Gli-Sufu block inactive, Beta apoptosis inactive, CSC inhib inactive, 697 NFkB inh inactive and Mdm2-MdmX inh inactive.
For O=C(CN1C(=O)NC2(CCCCCC2)C1=O)c1ccc(OC(F)F)cc1OC(F)F the results were Jurkat NFkB inh inactive, Gli-Sufu block inactive, Beta apoptosis inactive, CSC inhib inactive, 697 NFkB inh inactive and Mdm2-MdmX inh inactive.
`O=C(COc1ccccc1C(=O)O)Nc1ccc(SC(F)F)cc1` gave Jurkat NFkB inh inactive, Gli-Sufu block inactive, Beta apoptosis inactive, 697 NFkB inh inactive and Mdm2-MdmX inh inactive.
`CC(=O)Nc1cccc(C(=O)Nc2cccc3ncccc23)c1` gave Jurkat NFkB inh inactive, Gli-Sufu block 86, Beta apoptosis inactive, CSC inhib inactive, 697 NFkB inh inactive, Mdm2-MdmX inh inactive, Gli antag conf inactive, SufuKO cytotox inactive and Wnt3a cs inactive.
Screening O=C(CSc1ncccc1-c1nc2ccccc2[nH]1)NCc1ccco1 returned Jurkat NFkB inh inactive, Gli-Sufu block 58, Beta apoptosis inactive, CSC inhib inactive, 697 NFkB inh inactive, Mdm2-MdmX inh inactive, Gli antag conf inactive, SufuKO cytotox 27 and Wnt3a cs inactive.
CCN1CCN(c2nc3c(C)cccn3c(=O)c2/C=C(\C#N)C(=O)NC)CC1 was read as Jurkat NFkB inh inactive, Gli-Sufu block inactive, Beta apoptosis inactive, CSC inhib inactive, 697 NFkB inh inactive and Mdm2-MdmX inh inactive.
For O=C(Cc1ncc(C(F)(F)F)cc1Cl)NCCc1ccccn1 the results were Jurkat NFkB inh inactive, Gli-Sufu block 55, Beta apoptosis inactive, CSC inhib inactive, 697 NFkB inh inactive, Mdm2-MdmX inh inactive, Gli antag conf inactive, SufuKO cytotox inactive and Wnt3a cs inactive.
For CCc1nc(C)cn1S(=O)(=O)c1cc(C)c(OC)c(C)c1C the results were Jurkat NFkB inh inactive, Gli-Sufu block 60, Beta apoptosis inactive, CSC inhib inactive, 697 NFkB inh inactive, Mdm2-MdmX inh inactive, Gli antag conf 52, SufuKO cytotox 30 and Wnt3a cs 55.
`CCC(C)[C@H](NC(=O)c1cn(CC)c2cc3c(cc2c1=O)OCO3)C(=O)NCCCn1ccnc1` (stereo not given in full) gave Jurkat NFkB inh inactive, Gli-Sufu block inactive, Beta apoptosis inactive, CSC inhib inactive, 697 NFkB inh inactive, Mdm2-MdmX inh inactive, Gli antag conf inactive, SufuKO cytotox inactive and Wnt3a cs inactive.
For Cc1cccc(-c2nc(NCCCN(C)C)c3ccccc3n2)c1 the results were Jurkat NFkB inh inactive, Gli-Sufu block 55, Beta apoptosis inactive, CSC inhib inactive, 697 NFkB inh inactive, Mdm2-MdmX inh inactive, Gli antag conf inactive, SufuKO cytotox inactive and Wnt3a cs inactive.
Cc1cccc(NS(=O)(=O)c2ccc(C(=O)N3CC(C)OC(C)C3)cc2)c1C (stereo not given) was read as Jurkat NFkB inh inactive, Gli-Sufu block inactive, Beta apoptosis inactive, CSC inhib inactive, 697 NFkB inh inactive and Mdm2-MdmX inh inactive.
Screening COC(=O)C(C)Sc1nc2c(cnn2-c2ccc(Cl)cc2)c(=O)[nH]1 (stereo not given) returned Jurkat NFkB inh inactive, Gli-Sufu block 60, Beta apoptosis inactive, CSC inhib inactive, 697 NFkB inh inactive, Mdm2-MdmX inh inactive, Gli antag conf inactive, SufuKO cytotox inactive and Wnt3a cs inactive.
Cn1c(=O)c2c(nc(NCc3ccc4c(c3)OCO4)n2Cc2ccc(F)cc2)n(C)c1=O was read as Jurkat NFkB inh inactive, Gli-Sufu block inactive, Beta apoptosis inactive, CSC inhib inactive, 697 NFkB inh inactive, Mdm2-MdmX inh inactive, Gli antag conf inactive, SufuKO cytotox 27 and Wnt3a cs inactive.
For COc1ccc2c(C)cc(SCC(=O)c3ccc4c(c3)OCO4)nc2c1 the results were Jurkat NFkB inh inactive, Gli-Sufu block 64, Beta apoptosis inactive, CSC inhib inactive, 697 NFkB inh inactive, Mdm2-MdmX inh inactive, Gli antag conf inactive, SufuKO cytotox inactive and Wnt3a cs inactive.
COc1cc2c(cc1OC)C(C)N(C(=O)CCc1c[nH]c3ccccc13)CC2 (stereo not given) was read as Jurkat NFkB inh inactive, Gli-Sufu block inactive, Beta apoptosis inactive, CSC inhib inactive, 697 NFkB inh inactive and Mdm2-MdmX inh inactive.
`CN(c1ccccc1C(N)=O)S(=O)(=O)c1ccccc1` gave Jurkat NFkB inh inactive, Gli-Sufu block inactive, Beta apoptosis inactive, CSC inhib inactive, 697 NFkB inh inactive, Mdm2-MdmX inh inactive, Gli antag conf inactive, SufuKO cytotox inactive and Wnt3a cs inactive.
`CC12CCC(O)CC1=CCC1C2CCC2(C)C3=NN=CC3CC12` (stereo not given) gave Gli-Sufu block inactive.
COCCN(C(=O)CSc1nnc(-c2ccccc2F)n1N)c1c(N)n(Cc2ccccc2)c(=O)[nH]c1=O was read as Jurkat NFkB inh inactive, Gli-Sufu block inactive, Beta apoptosis inactive, CSC inhib inactive, 697 NFkB inh inactive, Mdm2-MdmX inh inactive, Gli antag conf inactive, SufuKO cytotox inactive and Wnt3a cs inactive.
CCC1CCCCN1CCCNC(=O)Cn1c(=O)c2cccn2c2cccnc21 (stereo not given) was read as Jurkat NFkB inh inactive, Gli-Sufu block 69, Beta apoptosis inactive, CSC inhib inactive, 697 NFkB inh inactive, Mdm2-MdmX inh inactive, Gli antag conf inactive, SufuKO cytotox inactive and Wnt3a cs inactive.
`COc1ccc(CN2CCN(Cc3cccc(Oc4ccccc4)c3)CC2)c(OC)c1OC` gave Jurkat NFkB inh inactive, Gli-Sufu block inactive, Beta apoptosis inactive, CSC inhib inactive, 697 NFkB inh inactive, Mdm2-MdmX inh inactive, Gli antag conf inactive, SufuKO cytotox 26 and Wnt3a cs inactive.
